Laboratory results as given in PubChem BioAssay (NCI).
About 83,000 compounds went through this panel and 20% of them were active in at least one assay; those are over-represented in the sample as a whole.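 Interpretation: 100, growth as untreated; towards 0, rising growth inhibition; 0, no net growth; 0 to -100, cell death. Compounds scoring below 10 were considered active.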 The source made the active and inactive calls.

What was measured:
Experiment in all cases: NCI-60 one-dose screen, 48 h (100 = growth as untreated, 0 = no growth, -100 = all killed)
Details in all cases: 10 µM unless noted
NCI-H23 lung = system: NCI-H23 lung
NCI-H226 lung = system: NCI-H226 lung
NCI-H322M lung = system: NCI-H322M lung
HOP-62 NSCLC = system: HOP-62 NSCLC
NCI-H460 lung = system: NCI-H460 lung
HOP-92 NSCLC = system: HOP-92 NSCLC
NCI-H522 lung = system: NCI-H522 lung
A549/ATCC NSCLC = system: A549/ATCC NSCLC
786-0 renal = system: 786-0 renal
COLO 205 colon = system: COLO 205 colon
DU-145 prostate = system: DU-145 prostate
K-562 leukemia = system: K-562 leukemia
MALME-3M melanoma = system: MALME-3M melanoma
MDA-MB-231 breast = system: MDA-MB-231 breast
RXF 393 renal = system: RXF 393 renal
SF-268 CNS = system: SF-268 CNS
SF-295 CNS = system: SF-295 CNS
SF-539 CNS = system: SF-539 CNS
UACC-257 melanoma = system: UACC-257 melanoma
M14 melanoma = system: M14 melanoma

Measured: growth

COc1cc(OC)c(/C=C/C(=O)c2c(O)cc(OC)c(C3CCN(C)CC3)c2OC)c(OC)c1
active: NCI-H23 lung -58.8% | NCI-H226 lung -47.7% | NCI-H322M lung -15.8% | HOP-62 NSCLC -96.2% | NCI-H460 lung -75% | HOP-92 NSCLC -12.2% | NCI-H522 lung -80% | A549/ATCC NSCLC -60.7% | 786-0 renal -97.7% | COLO 205 colon -96.7% | DU-145 prostate -36.2% | K-562 leukemia 9.67% | MALME-3M melanoma -92.2% | MDA-MB-231 breast -68.1% | RXF 393 renal -75.1% | SF-268 CNS -70.9% | SF-295 CNS -79.9% | SF-539 CNS -91.4% | UACC-257 melanoma -81.7% | M14 melanoma -92.7%

CN(C)c1ccc(-c2ccc3c(c2)c(-c2ccccc2)nc(=O)n3C)cn1
inactive: NCI-H23 lung 71% | NCI-H226 lung 77.2% | NCI-H322M lung 60.9% | HOP-62 NSCLC 36.8% | NCI-H460 lung 19.7% | A549/ATCC NSCLC 45.8% | 786-0 renal 26.2% | COLO 205 colon 28.1% | DU-145 prostate 69.7% | MALME-3M melanoma 62.6% | MDA-MB-231 breast 50.4% | RXF 393 renal 61.3% | SF-268 CNS 46.2% | SF-295 CNS 31.3% | SF-539 CNS 14.2% | UACC-257 melanoma 57.5% | M14 melanoma 20.7%
active: HOP-92 NSCLC -45.4% | NCI-H522 lung 7.96% | K-562 leukemia 3.37%

Cc1ccc(/C=C/C(=O)Nc2ncc(Cc3ccc(F)cc3)s2)o1
inactive: NCI-H23 lung 75.2% | NCI-H226 lung 85.8% | NCI-H322M lung 59.4% | HOP-62 NSCLC 55.1% | NCI-H460 lung 30.4% | HOP-92 NSCLC 77.8% | NCI-H522 lung 38% | A549/ATCC NSCLC 49% | 786-0 renal 66.5% | COLO 205 colon 31.8% | DU-145 prostate 55.6% | K-562 leukemia 20.3% | MALME-3M melanoma 45.9% | MDA-MB-231 breast 77.7% | RXF 393 renal 66.9% | SF-268 CNS 53.3% | SF-295 CNS 35% | SF-539 CNS 48.2% | UACC-257 melanoma 76.3% | M14 melanoma 33.5%

CCOC(=O)c1c(C)nc2c(c1N)CC(=O)N2Cc1ccc(OC)cc1
inactive: NCI-H23 lung 33.7% | NCI-H226 lung 17.4% | NCI-H322M lung 41% | A549/ATCC NSCLC 25.8% | COLO 205 colon 95.4% | DU-145 prostate 47.4% | K-562 leukemia 99.8% | MALME-3M melanoma 33.6% | MDA-MB-231 breast 19.6% | RXF 393 renal 37.7% | SF-295 CNS 28.5% | SF-539 CNS 26.4% | UACC-257 melanoma 49.4% | M14 melanoma 86.8%
active: HOP-62 NSCLC -7.19% | NCI-H460 lung 5.12% | HOP-92 NSCLC -4.45% | NCI-H522 lung -1.06% | 786-0 renal 6.69% | SF-268 CNS 4.12%

O=C(O)[C@@H](Cc1ccc2ccccc2c1)NC(=O)n1c2ccccc2c2ccccc21
active: NCI-H460 lung 9.11% | NCI-H522 lung -7.97% | COLO 205 colon -35.2% | SF-539 CNS 1.16% | M14 melanoma 4.26%
inactive: NCI-H23 lung 34.8% | NCI-H226 lung 85.9% | NCI-H322M lung 49% | HOP-62 NSCLC 31.3% | HOP-92 NSCLC 39.5% | A549/ATCC NSCLC 44.3% | 786-0 renal 27.7% | DU-145 prostate 19.4% | K-562 leukemia 11.6% | MALME-3M melanoma 22% | MDA-MB-231 breast 15.6% | RXF 393 renal 14.6% | SF-268 CNS 42.5% | SF-295 CNS 11.6% | UACC-257 melanoma 57.7%

CCN(CC)CCCN1C(=O)c2c(c(C)c3c(oc4ccc(OC)cc43)c2C)C1=O
inactive: NCI-H23 lung 104% | NCI-H226 lung 32.4% | NCI-H322M lung 102% | HOP-62 NSCLC 93.9% | NCI-H460 lung 108% | HOP-92 NSCLC 86.7% | NCI-H522 lung 93.9% | A549/ATCC NSCLC 101% | 786-0 renal 40.2% | COLO 205 colon 92.2% | DU-145 prostate 112% | MALME-3M melanoma 97.1% | MDA-MB-231 breast 99.5% | RXF 393 renal 70.3% | SF-268 CNS 98.6% | SF-295 CNS 110% | SF-539 CNS 91.8% | UACC-257 melanoma 103% | M14 melanoma 104%
active: K-562 leukemia 0.0716%

O=C1/C(=C/c2ccc(F)cc2)CN(C(=O)C(Cl)Cl)C/C1=C\c1ccc(F)cc1
active: NCI-H23 lung -48.1% | NCI-H226 lung 0.691% | NCI-H322M lung -63% | HOP-62 NSCLC -19.1% | NCI-H460 lung -78% | HOP-92 NSCLC -48% | NCI-H522 lung -58.1% | A549/ATCC NSCLC -31.8% | 786-0 renal -56.2% | COLO 205 colon -70.2% | DU-145 prostate -96.5% | K-562 leukemia -6.01% | MALME-3M melanoma -34.9% | MDA-MB-231 breast -39.8% | RXF 393 renal -91.8% | SF-268 CNS -30.9% | SF-295 CNS -75.9% | SF-539 CNS -97% | UACC-257 melanoma -43.3% | M14 melanoma -68.5%
